Shown are actives, neighbours in structure and some others; about 9.3% of the full set was active somewhere.
FLuc modulator – inhibits or activates purified firefly luciferase, miR-21 counter-screen | Potency, µM (highest dose often 57.5 µM), inactives show at the highest dose activity change, negative = inhibition, actives largely listed as inhibitors | 360,000 tested, 6.9% active | P08659 | AID 588342 | purified FLuc, Km substrates, luminescence inhibition;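 note: plate controls were vehicle for no effect and reference inhibitor for full effect; nearly all actives have a fitted effect of over 55% in size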
Target sequence (P08659 whole entry, looked up): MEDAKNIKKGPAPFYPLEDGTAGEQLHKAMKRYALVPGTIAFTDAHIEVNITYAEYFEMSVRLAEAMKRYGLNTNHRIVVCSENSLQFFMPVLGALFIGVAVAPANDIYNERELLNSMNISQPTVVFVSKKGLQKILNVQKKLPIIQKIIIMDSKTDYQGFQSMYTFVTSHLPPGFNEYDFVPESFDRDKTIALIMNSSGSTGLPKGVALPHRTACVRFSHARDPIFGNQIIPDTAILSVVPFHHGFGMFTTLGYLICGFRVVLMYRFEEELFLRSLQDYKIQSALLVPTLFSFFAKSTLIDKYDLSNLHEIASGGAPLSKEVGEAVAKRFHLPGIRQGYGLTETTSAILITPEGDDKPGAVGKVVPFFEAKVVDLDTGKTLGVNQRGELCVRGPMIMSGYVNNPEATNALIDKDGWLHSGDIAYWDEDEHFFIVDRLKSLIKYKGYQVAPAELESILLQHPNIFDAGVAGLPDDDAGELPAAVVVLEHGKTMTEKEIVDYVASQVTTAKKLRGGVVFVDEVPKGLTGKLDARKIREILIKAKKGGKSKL
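Purified P. pyralis luciferase (10nM final) with 10uM D-luciferin and 10uM ATP (Km levels) in 50mM Tris acetate pH 7.5, 10mM Mg acetate, 0.01% Tween-20, 0.05% BSA; qHTS 6-point titration, ~60 µM downward; luminescence read.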
SMN2 splice up – SMN2 splice variant enhancement | HEK293 SMN2-luciferase splicing reporter, luminescence, 30-36 h | Potency, µM (highest dose often 46.1 µM), for the others: top-dose activity change, positive = activation, hits mostly activators | 210,000 tested, 2.8% active; note: % of control where 0% means no effect; nearly all actives have a fitted effect of over 55% in size
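qHTS luciferase splicing reporter: luminescence rises when SMN2 exon 7 is included in transfected HEK293 cells. Compound exposure lasted 30-36 h at 37C, with 4.5 mM final sodium butyrate as control, followed by a ONE-Glo read.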
ELG1 DNA repair – inhibitors of ELG1-dependent DNA repair in HEK293T cells | 330,000 tested, 2.3% active | HEK293T ELG1-luciferase reporter, luminescence, 16 h; DNA damage induced by 5-fluorouridine | AID 504467 | Potency, µM (top dose mostly 46.1 µM), inactives show top-dose activity change, negative = inhibition, actives largely listed as inhibitors; note: % is set by controls: 0 for no effect and ±100 for the full control effect; nearly all actives have a fitted effect of over 55% in size
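5-Fluorouridine DNA damage + compound/DMSO, 2,000 cells/well, 16 h, 37 °C/5% CO2. ONE-Glo, 30 min RT, luminescence. Readout = decrease in reporter signal.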
NPC1 promoter act – activators of NPC1 promoter. Huh7 NPC1 promoter luciferase reporter, 24 h. Potency, µM (highest dose often 9.22 µM), inactives show at the highest dose activation, usual class: activators. 320,000 tested, 2.4% active. AID 485313; note: % of control where 0% means no effect; nearly all actives have a fitted effect of over 60% in size
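Luciferase expression driven by the NPC1 promoter was measured in stably transfected Huh7 cells after a 24 h compound incubation, using a luciferase reagent and a luminescence read.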
Rab9 promoter act – activators of Rab9 promoter | Potency, µM (doses to about 9.22 µM), without a hit: at the highest dose activation, negative = inhibition, hits mostly activators | Huh7 Rab9 promoter-luciferase reporter, luminescence, 24 h | 320,000 tested, 2.8% active; note: % of control where 0% means no effect; nearly all actives have a fitted effect of over 60% in size
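Luciferase signal after 10 min detection reagent at ambient indicates Rab9 promoter upregulation; stably transfected Huh7 cells were treated 24 h with compound in DMSO at 37 °C, 5% CO2.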
ELG1 genotoxic – genotoxicity induction in ELG1-luciferase HEK293T cells | Potency, µM (highest dose often 46 µM), for the others: at the top dose activity change, positive = activation, actives largely listed as activators | AID 504466 | 330,000 tested, 1.3% active | HEK293T ELG1-luciferase reporter, luminescence, 16 h; note: % of control where 0% means no effect; nearly all actives have a fitted effect of over 60% in size
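Reporter readout depends on ELG1 protein level, which increases with genetic stress. After 16 hr compound exposure at 37 °C, luciferase activity was quantified using ONE-Glo.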
* = called active by the depositor; ? = inconclusive; nt = not tested or not shown. Calls come from the whole dose curve; as a rule, active = well fitted curve in the direction sought with a large enough effect; inconclusive = small, poorly fitted or top-dose-only effect, or another doubt; inactive = no such curve, though single readings can be large; an effect the other way counts as inactive or inconclusive. Potency is the fitted concentration of half-maximal effect.

SMILES | FLuc modulator | SMN2 splice up | ELG1 DNA repair | NPC1 promoter act | Rab9 promoter act | ELG1 genotoxic
COc1ccc(C(=O)Nc2ccncc2)c(OC)c1 | ? | nt | ? | 4% | -7% | 5%
CCOC(=O)c1cccc(NC(=O)c2cnn(-c3ccccc3)c2-n2cccc2)c1 | -11% | -40% | nt | nt | nt | nt
CC1=NN(c2ccccc2)C(=O)/C1=C/c1cc2cc(C)ccc2nc1N1CCCCC1 | ? | ? | ? | ? | ? | 10%
NNC(=O)c1cc(-c2ccccc2)sc1N | ? | nt | -2% | 2% | 29% | 0%
COc1cccc2c1OCC/C2=N\NC(=O)COc1ccccc1C | 6.7µM* | 17% | 1% | 9% | 1% | 9%
COc1ccc(S(=O)(=O)N2CCN(c3cccc(C)c3C)CC2)c2ccccc12 | -4% | 5% | nt | nt | nt | nt
Cc1ccc(/C(N)=N/OC(=O)N2CCOCC2)cc1 | ? | -23% | -12% | 18% | 21% | 2%
COc1ccc(-c2ccc(SCC(=O)N3c4ccccc4CC3C)nn2)cc1OC (configuration not stated) | 4.3µM* | ? | 16µM* | 11% | -2% | -4%
Cc1ccc(OCC(=O)Nc2cccc(S(=O)(=O)NC3=NCCCCC3)c2)cc1C | 15µM* | nt | 2% | 0% | -1% | -5%
O=C1CC(O)(C(F)F)Oc2ccc3ccccc3c21 (configuration not stated) | -17% | -9% | 16µM* | 4% | 10% | -13%
O=C(NNS(=O)(=O)c1ccccc1F)c1cc(-c2ccccc2)n[nH]1 | -14% | nt | 4% | 6% | -1% | -12%
CCC(CCC(=O)Nc1ccc(S(N)(=O)=O)cc1)C(=O)O (configuration not stated) | 0% | -11% | 13% | -2% | -5% | -2%
COc1ccc(-c2cc3ncc(C(=O)c4cc([N+](=O)[O-])ccc4O)cn3n2)cc1 | ? | -11% | nt | nt | nt | nt
CCc1cc(/C(Cc2ccccn2)=N\O)c(O)cc1O | -7% | -67% | ? | -2% | -17% | 0%
CC(C)OC(=O)c1sc2nc(-c3ccccc3)ccc2c1N | 0.3µM* | -31% | ? | 0.32µM* | 0.45µM* | ?
Cc1cc(NCc2ccc(F)cc2)nc2cc(Cl)ccc12 | 2% | nt | 4% | -2% | 1% | 1%
O=C(Nc1ccc(Br)cn1)c1cccc(S(=O)(=O)N2CCCC2)c1 | nt | nt | ? | nt | nt | -3%
Nc1nc(Nc2cccc(Cl)c2)sc1C(=O)c1ccc(F)cc1 | -10% | nt | nt | nt | nt | nt
Cc1ccc(N(Cc2ccc([N+](=O)[O-])cc2)C(=O)c2ccco2)cc1 | 3% | -2% | -1% | -3% | 0% | -5%
COc1ccc(NC(=O)c2ccc(S(=O)(=O)N(C)c3ccccc3)cc2)cn1 | -1% | nt | 10µM* | -5% | -1% | -11%
O=C(Nc1ccc(Oc2ccccc2)cc1)C1CCN(c2c3c(nc4ncnn24)CCC3)CC1 | -1% | -76% | 16µM* | -3% | -21% | -10%
CCOC(=O)N1CCC(NC(=O)c2ccc3c(c2)sc2nc(-c4cccc(OC)c4)cn23)CC1 | ? | -19% | 2.9µM* | 0% | 1% | -3%
CC(=O)N1c2c(cc(Br)cc2S(=O)(=O)N2CCN(c3cc(C)ccc3C)CC2)CC1C (configuration not stated) | 0% | 0% | nt | nt | nt | nt
CC(C)(C)C(=O)Nc1nc(-c2ccc3c(c2)OCO3)cs1 | 7.6µM* | ? | ? | 3.5µM* | 2.8µM* | 2.3µM*
CCCCCCCCCOC(=O)C[n+]1csc(CCO)c1C | 0% | 4% | 8% | -3% | -12% | 0%

Source: PubChem BioAssay
